{"source": "PubChem BioAssay (NCI)", "note": "Compounds without any hit were thinned out: in the full panel of roughly 83,000, 20% have a hit.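 Growth was measured after 48 h exposure to one concentration of compound in 96-well plates. Values under 10 count as active.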 Calls of active or inactive are those of the source.", "data": [{"test_system": "SK-MEL-2 melanoma", "experiment": "NCI-60 one-dose screen, 48 h (100 = growth as untreated, 0 = no growth, -100 = all killed)", "conditions": "10 µM unless noted", "method": "Growth inhibition of the SK-MEL-2 human tumor cell line is measured as a screen for anti-cancer activity. Cells are grown in 96 well plates and exposed to the test compound for 48 hours. Compounds are tested at a single concentration, which is 10^-5 M for most compounds. The reported endpoint is percent growth (GI% or GIPRCNT), where numbers from 0 - 100% represent growth inhibition, and numbers from -100% - 0 represent cell death. For example, a value of 40 represents 60% growth inhibition. A value of 0 means no net growth occurred over the course of the experiment. A value of -40 indicates 40% of cells at the beginning of the experiment died by the end of the experiment. A value of -100 means all cells are dead at the end of the experiment.\nNCI-60 Human Tumor Cell Lines Screen was performed using the standard one-dose NCI protocol, which is described in more detail at https://dtp.cancer.gov/discovery_development/nci-60/default.htm.\nCompounds with GIPRCNT values below 10 were considered active. Activity score was based on GIPRCNT using the following formula: […]\nScore is 0 for GIPRCNT values of 100 or above, 50 for GIPRCNT values of 0, and 100 for GIPRCNT values of -100.", "values": [{"smiles": "COP(=O)(OC)C(c1ccc(O)cc1)(c1ccc(O)cc1)c1ccc(O)cc1", "growth": "101% (inactive)"}, {"smiles": "Cc1ccc(/C=C/C(=O)c2ccc(F)cc2)s1", "growth": "85.8% (inactive)"}, {"smiles": "CC1=C([Se]CC(OC(=O)[C@@H](CSSC(C)(C)C)NC(=O)C(C)(C)C)C(=O)NCCCCCC(=O)OCc2ccccc2)C(=O)c2ccccc2C1=O", "note": "(stereo not given in full)", "growth": "-24.2% (active)"}, {"smiles": "NS(=O)(=O)c1ccc(-n2ncc3c(N/N=C/c4ccccc4)ncnc32)cc1", "growth": "70.5% (inactive)"}, {"smiles": "CCCCCc1c(C)[nH]c(/C=C2\\N=C(c3ccc[nH]3)C=C2OCc2ccccc2)c1C", "growth": "-75% [100 µM] (active)"}, {"smiles": "COc1cc(/C=C/C(=O)c2c(C)n([O-])c3ccc(Cl)cc3[n+]2=O)cc(OC)c1OC", "growth": "61.8% (inactive)"}, {"smiles": "COc1cccc(/C=N\\NC(=O)c2ccncc2)c1O", "growth": "43.8% (inactive)"}, {"smiles": "Cc1ccc(/C=C(/C#N)n2nnc3ncccc32)cc1", "growth": "17.1% (inactive)"}, {"smiles": "O=C(N/N=C/c1cccc(O)c1O)c1ccccc1", "growth": "54.5% (inactive)"}, {"smiles": "COc1ccc2c3c(ccc2c1)C(=O)/C(=C\\O)CC3", "growth": "99.8% (inactive)"}, {"smiles": "CC(NC(N)=S)c1ccccc1", "note": "(stereo not given)", "growth": "120% (inactive)"}, {"smiles": "COc1ccc(C2CC(c3ccc(Nc4ccnc5cc(Cl)ccc45)cc3)=NN2C(C)=O)cc1", "note": "(stereo not given)", "growth": "107% (inactive)"}, {"smiles": "COc1cc(/C=C\\C(C)=N\\Nc2ccccc2)ccc1O", "growth": "92.5% (inactive)"}, {"smiles": "COc1ccc2c(c1)CC[C@@H]1[C@@H]2CC[C@]2(C)[C@@H](O)C(=O)C[C@@H]12", "growth": "107% (inactive)"}, {"smiles": "CCOc1nc(-c2ccco2)n2nc(-c3ccco3)cc2n1", "growth": "117% (inactive)"}, {"smiles": "CSc1nc2nc3c(c(-c4ccc(C)cc4)c2c(=O)[nH]1)CN(C)C/C3=C\\c1ccc(C)cc1", "growth": "112% (inactive)"}, {"smiles": "O=C1NC(=S)S/C1=C\\c1cc(Br)ccc1O", "growth": "100% (inactive)"}, {"smiles": "NS(=O)(=O)N(c1cc(C(F)(F)F)cc(C(F)(F)F)c1)C1CCN(Cc2ccc(C(F)(F)F)cc2)CC1", "growth": "28% (inactive)"}, {"smiles": "O=C(O)CNC(=O)C1(N2C(=O)c3ccccc3C2=O)CCCC1", "growth": "101% (inactive)"}, {"smiles": "C[C@]12CCC(=O)C=C1CC[C@H]1[C@@H]3C[C@@H](O)[C@](O)(C(=O)CO)[C@@]3(C)C[C@H](O)[C@@]12F", "growth": "109% (inactive)"}, {"smiles": "Cc1ccccc1NC(=O)NC(CC(N)=O)c1ccc2c(c1)nc(-c1cccc(Oc3ccc(C(C)(C)C)cc3)c1)n2CCCN1CCCCC1C", "note": "(stereo not given)", "growth": "51.8% (inactive)"}, {"smiles": "Fc1ccc(-c2nn3c(-c4cc(C(F)(F)F)cc(C(F)(F)F)c4)nnc3s2)cc1", "growth": "-33.3% (active)"}, {"smiles": "O=C(CSc1ncc(-c2ccccc2)n1-c1ccccc1)Nc1ccc(-c2nc3ccccc3s2)cc1", "growth": "80.6% (inactive)"}, {"smiles": "Clc1ccc2[nH]cc(-c3cncn3CCc3ccccc3)c2c1", "growth": "52.5% (inactive)"}, {"smiles": "N#CSCC1CC(O)(c2ccccc2)C(c2ccccc2)C(c2ccc(Cl)cc2)O1", "note": "(stereo not given)", "growth": "-42.7% (active)"}, {"smiles": "NS(=O)(=O)c1ccc(-n2nc(-c3ccc(Br)cc3)ccc2=O)cc1", "growth": "66.6% [100 µM] (inactive)"}, {"smiles": "OCCN1CCN(CCCN2c3ccccc3Sc3ccc(C(F)(F)F)cc32)CC1", "growth": "8.96% (active)"}, {"smiles": "CCn1cnc(C[C@H](NC(=O)[C@H](CCCCNC(=O)Nc2cc(C(F)(F)F)cc(C(F)(F)F)c2)NC(=O)Nc2cc(C(F)(F)F)cc(C(F)(F)F)c2)C(=O)OC)c1", "growth": "-100% [100 µM] (active)"}, {"smiles": "CN(C)CCCN=c1cc2c(=O)n(CCCN(C)C)c(=O)c3c(NCCCN(C)C)cc4c(O)n(CCCN(C)C)c(=O)c1c4c3-2", "growth": "-9.31% (active)"}, {"smiles": "O=C1CSC(c2ccccc2Cl)N1c1nnc(Cn2nnc3ccccc32)o1", "note": "(stereo not given)", "growth": "91.7% (inactive)"}, {"smiles": "CCN(CC)CCNCC(=O)Oc1ccc(/C=C/C(=O)CC(=O)/C=C/c2ccc(OC(=O)CNCCN(CC)CC)c(OC)c2)cc1OC", "growth": "10.7% (inactive)"}, {"smiles": "O=C(Nc1ccccc1)c1cc(-n2cnc([N+](=O)[O-])c2)cc(-n2cnc([N+](=O)[O-])c2)n1", "growth": "103% (inactive)"}, {"smiles": "O=C1NCCc2c1noc2-c1ccccc1", "growth": "101% (inactive)"}, {"smiles": "CC(=O)[C@H]1CC[C@H]2[C@@H]3C[C@H](C)C4=CC(=O)CC[C@]4(C)[C@H]3C(=O)C[C@]12C", "growth": "98.9% (inactive)"}, {"smiles": "COc1cc(/C=C/C(=O)C(C(=O)/C=C/c2ccc(OC(=O)CCNC34CC5CC(CC(C5)C3)C4)c(OC)c2)C(=O)CCNC23CC4CC(CC(C4)C2)C3)ccc1OC(=O)CCNC12CC3CC(CC(C3)C1)C2", "note": "(stereo not given)", "growth": "7.68% (active)"}, {"smiles": "C/C(=C\\CCc1ccoc1)CC/C=C(\\C)CCCC1COC(=O)C1", "note": "(stereo not given)", "growth": "100% (inactive)"}, {"smiles": "O=C(N/N=C/c1ccc(Cl)cc1Cl)c1ccccc1Nc1cccc(C(F)(F)F)c1", "growth": "54.9% (inactive)"}, {"smiles": "COc1ccc(CNC(=O)c2c(C)n([O-])c3ccc(OC)cc3[n+]2=O)cc1", "growth": "102% (inactive)"}, {"smiles": "CCOC(=O)CNC(=O)C1(NC(=O)CNC(=O)OCc2ccccc2)CCCC1", "growth": "107% (inactive)"}, {"smiles": "CCSc1ncc(Br)c(Sc2nc(N)nc3nc[nH]c23)n1", "growth": "73.1% (inactive)"}]}]}
